Assay outcomes: PubChem BioAssay, National Center for Advancing Translational Sciences (NCATS)
Hits are enriched below; roughly 12% of the tested compounds scored in any of these assays.
G9a block = qHTS Assay for Inhibitors of Histone Lysine Methyltransferase G9a | Histone-lysine N-methyltransferase EHMT2 (Homo sapiens), Q96KQ7 | G9a H3K9 monomethylation, AlphaScreen, 2 h | Potency, µM (doses to about 102 µM), for inactives: top-dose activity, negative = inhibition, hits mostly inhibitors | 350,000 compounds, 8.8% hits | AID 504332, 2011; also: % is scaled to controls: 0 for no effect and ±100 for the full control effect; nearly all actives have a fitted effect of over 75% in size
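Step 1: enzyme (final 20 nM) with compound, 15 min RT. Step 2: substrate peptide 500 nM and SAM 20 uM, 2 h RT. Step 3: anti-H3K9me1 antibody and AlphaScreen beads, 10 min, then plate read.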
BAZ2B inh = qHTS Assay for Inhibitors of BAZ2B | AlphaScreen BAZ2B-H3K14Ac peptide displacement | Potency, µM (doses to about 114 µM), for inactives: at the highest dose activity change, negative = inhibition, usual class: inhibitors | 360,000 compounds, 4.4% hits | AID 504333, 2011; also: % is scaled to controls: 0 for no effect and ±100 for the full control effect; nearly all actives have a fitted effect of over 60% in size
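Protein-peptide AlphaScreen: BAZ2B 50 nM, b-H3K14Ac 50 nM, 1x PBS pH 7.4 + 0.01% Tween-20. Preincubation 30 min RT; cpd 30 min RT (top 110 uM); beads 20 min RT, light-protected.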
L3MBTL1 block = qHTS Assay for the Inhibitors of L3MBTL1 | Lethal(3)malignant brain tumor-like protein 1 (Homo sapiens), Q9Y468 | AlphaScreen L3MBTL1–H3K9me1 peptide binding | Potency, µM (doses to about 57.1 µM), inactives show top-dose activity, negative = inhibition, actives largely listed as inhibitors | 230,000 compounds, 0.66% hits | AID 485360, 2010; also: % is scaled to controls: 0 for no effect and ±100 for the full control effect; nearly all actives have a fitted effect of over 60% in size
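L3MBTL1 (50 nM) pre-complexed 30 min with biotinylated H3(1-15)K9me1 peptide (75 nM), then compounds added for 30 min at room temperature; AlphaScreen streptavidin donor/nickel chelate acceptor beads (10 ug/mL final) read after 30 min dark incubation.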
HP1b binding inh = HTS for Inhibitors of HP1-beta Chromodomain Interactions with Methylated Histone Tails. AlphaScreen HP1-beta / biotin-H3K9me3 peptide binding. Chromobox protein homolog 1 (Homo sapiens), P83916. Potency, µM (titrated, usually from 114 µM), without a hit: at the highest dose activity change, negative = inhibition, most hits filed as inhibitors. 390,000 compounds, 0.56% hits; also: nearly all actives have a fitted effect of over 70% in size
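AlphaScreen: HP1-beta (50 nM) preformed 30 min with biotin-H3(1-18)K9me3 peptide (50 nM) in PBS pH 7.4, 0.01% Tween-20. Compound added for 30 min at RT, then streptavidin donor/nickel chelate acceptor beads (10 ug/mL) for 30 min.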
Sfp inh = qHTS Assay for Inhibitors of Bacillus subtilis Sfp phosphopantetheinyl transferase (PPTase); AID 1490, 2009; 310,000 compounds, 3.5% hits; Potency, µM, without a hit: largest response in the series, negative = inhibition, actives largely listed as inhibitors; Biochemical Sfp PPTase activity, qHTS; 4'-phosphopantetheinyl transferase ffp (Bacillus subtilis), Q9F4F7;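 also: the enzyme is Sfp with the accession as filed and its product quenches rhodamine fluorescence; 0% = enzyme reaction without inhibitor and -100% = no enzyme wells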
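Sfp 15 nM + cpd, 15 min RT; start w/ rhodamine-CoA 5 uM, BHQ-2-YbbR 12.5 uM (final); 50 mM Hepes pH 7.6, 10 mM MgCl2, 0.01% NP-40, 0.01% BSA; read 525/598 nm at 0 and 30 min.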
JMJD2A Tudor inh = qHTS Assay for Inhibitors of JMJD2A-Tudor Domain. 390,000 compounds, 4.4% hits. AlphaScreen JMJD2A-Tudor / H3K4me3 peptide binding. Potency, µM (series often up to 114 µM), for the others: at the top dose activity change, negative = inhibition, most hits filed as inhibitors. Lysine-specific demethylase 4A (Homo sapiens), O75164; also: % is scaled to controls: 0 for no effect and ±100 for the full control effect; nearly all actives have a fitted effect of over 50% in size
An asterisk follows results filed as active; ? = inconclusive; nt = not tested or not shown; ! = not active in a repeat; [ ] = dose if it differs, or a comment. Calls follow the shape of the dose curve; as a rule, active = well fitted curve in the direction sought with a large enough effect; inconclusive = small, poorly fitted or top-dose-only effect, or another doubt; inactive = no such curve, though single readings can be large; an effect the other way counts as inactive or inconclusive. Potency is read from the fitted curve at half-maximal effect.

SMILES	G9a block	BAZ2B inh	L3MBTL1 block	HP1b binding inh	Sfp inh	JMJD2A Tudor inh
COc1ccc(CNCCc2c[nH]c3ccccc23)c(OC)c1C	16µM*	56µM*	nt	?	-27%	5.6µM*
C[C@@H](N)Cn1ccc2cc(F)c(Cl)cc21	nt	nt	nt	nt	17%	nt
COC(=O)c1c(C)n(Cc2ccccc2)c2ccc(O)cc12	8.9µM*	-37%	-17%	38%	50µM*	-15%
c1cc(CN2CCC3(CCNCC3)CC2)ccn1	-15%[12.7 µM]	nt	nt	nt	0%	nt
Nc1ccc(N2CCN(Cc3ccccc3Cl)CC2)c(Cl)c1	?	45µM*	-15%	?	13%	-8%[11.4 µM]
CNc1ccccc1C(=O)O	nt	nt	nt	nt	0%	nt
Cc1[nH]c2ccc(OC(F)(F)F)cc2c1CCNCc1ccc(Cl)cc1	?	50µM*	nt	?	-28%	13µM*
NS(=O)(=O)c1nc[nH]c1[N+](=O)[O-]	nt	nt	nt	5%	nt	20µM*
CC(C)(O)[C@@H]1C2OC(=O)[C@@H]1[C@]1(O)C[C@H]3O[C@]34C(=O)O[C@H]2[C@]14C (tested in a mixture with another compound)	14%[59 µM]	nt	nt	nt	nt	nt
CCCc1cc(N2CCN(c3ccc(OC)cc3)CC2)n2cnnc2n1	?	?	nt	15%	nt	-25%
O=C(O)c1ccccc1SSc1ccccc1C(=O)O	28µM*	-4%	nt	56%	?	2%
NCC#Cc1ccccc1	31%[12.7 µM]	nt	nt	nt	nt	nt
O=C1NCCOC(=O)[C@H](Cc2ccc(F)cc2)CC/C=C/C[C@@H]1CC(=O)N(CCO)Cc1ccccc1	nt	nt	6%	44%	nt	-11%
COc1ccccc1OCC(=O)N1CCCC(N(C)Cc2ccccc2)C1 (configuration not stated)	nt	-5%	nt	45%	5%	-12%
Cc1cccc(N2C(=O)NC(=O)/C(=C\c3cnc(-c4ccccc4)nc3)C2=O)c1	7.1µM*	-3%	23%	11%	?	?
COC(=O)[C@@]1(Cc2ccccc2)[C@H]2c3cc(C(=O)N(C)C)[nH]c3C[C@H]2CN1C(=O)c1ccccc1	nt	nt	nt	nt	11%	nt
COC(=O)C(O)(c1ccc(NC(=S)NC(=O)c2ccc(Cl)cc2Cl)c(C)c1)C(F)(F)F (configuration not stated)	1%[59 µM]	-35%	-2%	-20%	-27%	79µM*
COc1ccc(C2=NCC(=S)Nc3ccc(Cl)cc32)cc1OC	nt	nt	nt	15%	nt	-20%
Cc1ccccc1NC1=NCC(C)S1 (configuration not stated)	17%[59 µM]	4%	1%	25%	18%	-11%
C[C@@H]1CC[C@H]2[C@@H](C)C(=O)O[C@@H]3OC4(C)CC[C@@H]1[C@]32OO4	3%[59 µM]	nt	nt	nt	-10%	nt
CC(C)C[C@H](NC(=O)[C@@H](N)Cc1ccccc1)C(=O)N[C@@H](Cc1ccccc1)C(=O)N[C@@H](CCC(N)=O)C(=O)N1CCC[C@H]1C(=O)N[C@@H](CCC(N)=O)C(=O)N[C@@H](CCCN=C(N)N)C(=O)N[C@@H](Cc1ccccc1)C(N)=O	nt	nt	nt	nt	33%	nt
CC(C)N1CCN(c2ccc(O)cc2)CC1	8.9µM*	-6%	-8%	?	-91%	?
S=c1[nH]nc(-c2ccco2)n1-c1cccc2ccccc12	?	-6%	-5%	13%	-15%	40µM*
CN(C)c1ccc(/C=C2\C(=O)NC(=O)N(CCc3ccc(F)cc3)C2=O)cc1	45µM*	?	nt	28%	-18%	?
Cc1ccc2c(c1)CC1(CN2C)C(=O)NC(=O)N(c2cc(C)ccc2C)C1=O (configuration not stated)	5.6µM*	3%	0%	67%	-7%	-29%
SMILES	G9a block	BAZ2B inh	L3MBTL1 block	HP1b binding inh	Sfp inh	JMJD2A Tudor inh
O=C(Nc1ccccc1)N1CC[C@@]2(CCCNC2)C1	-2%[12.7 µM]	nt	nt	nt	?	nt
COc1ccc(-n2c(/C=C/c3ccc(O)c(OC)c3)nc3ccccc3c2=O)cc1	nt	-13%	7%	78%	1%	-6%
O[C@@H](Cc1ccncc1)C(Cl)(Cl)Cl	nt	nt	nt	nt	4%	nt
C[N+](C)(C)CCOC(=O)CBr	25µM*!	11%	?	15%	-25%	-18%
CN(C)c1ccc(C(O)P(=O)(OC2CCCCC2)OC2CCCCC2)cc1 (configuration not stated)	-18%[59 µM]	45µM*	?	-5%	-14%	?
O=C1OC(c2ccc([N+](=O)[O-])cc2)=N/C1=C/N1CC2CC(C1)c1cccc(=O)n1C2 (configuration not stated)	79µM*	-23%	nt	17%	22%	1%
CC1CC(Cl)CCC1C(=O)OC(C)(C)C (configuration not stated)	nt	nt	nt	nt	11%	nt
CCN1C(=O)NC(=O)/C(=C/c2cc(C)n(-c3sc(C)c(C)c3C#N)c2C)C1=O	-33%[59 µM]	-16%	-5%	?	16µM*	?
CSc1ncc(C(=O)Nc2ccc(Cl)cc2C(=O)c2ccccc2)c(C)n1	-9%[59 µM]	-16%	nt	5%	nt	-22%
CC(C)OC(=O)C(O)(c1ccc(Cl)cc1)c1ccc(Cl)cc1	nt	nt	nt	nt	-2%	nt
CCN1C(=O)C(=C2C=C(C)N(Cc3ccco3)C(C)=C2)C(=O)N(CC)C1=S	53%	32%	38%	77%	3%	20%
O=C(Oc1ccccc1)N1CCC2(CCN(Cc3nccs3)CC2)CC1	-6%[12.7 µM]	nt	nt	nt	12%	nt
COC(=O)[C@]12C(=O)C(C)=C(O)[C@@]1(C)C(C)=CC1[C@@]34CC[C@@H](OC(C)=O)C(C)(C)C3C(C[C@]12C)OC4=O (some centres not stated)	13%[12.7 µM]	-18%	nt	51%	11%	8%
CC(C)[C@@]1(NC(=O)[C@@H]2C[C@@H]3c4cccc5[nH]cc(c45)C[C@H]3N(C)C2)O[C@@]2(O)[C@@H]3CCCN3C(=O)[C@H](Cc3ccccc3)N2C1=O	?	40µM*	-7%	5%	79µM*!	-31%
CCN(CC)C(=O)Oc1ccc2cc(Br)ccc2c1	108%[59 µM]	78%	36%	172%	10%	96%
Cc1cccc(N=C2c3cc([N+](=O)[O-])ccc3-c3c2cc([N+](=O)[O-])cc3[N+](=O)[O-])c1	nt	nt	nt	2.8µM*	nt	3.5µM*
CCOC(=O)CC(SP(=S)(OC)OC)C(=O)OCC (configuration not stated)	?	nt	nt	nt	40µM*	nt
COc1ccc(CCNCc2cccc(C(F)(F)F)c2)cc1OC	11µM*	50µM*	4%	-7%	-14%	45µM*
O=[N+]([O-])c1ccccc1	28%[59 µM]	nt	nt	nt	23%	nt
COc1ccccc1N1C(=O)NC(=O)/C(=C/c2ccc([N+](=O)[O-])s2)C1=O	8.9µM*	35µM*	nt	?	22µM*	56µM*
